Article PMC4552634, “A New Set of Chemical Starting Points with Plasmodium falciparum Transmission-Blocking Potential for Antimalarial Drug Discovery” (PLoS ONE, 2015)
The campaign covered roughly 13,000 compounds. About 3,200 (25%) showed an effect of 50% or more. The list shows a part of the results.

Tested on: P. falciparum stage V gametocytes
Design: BacTiter-Glo ATP luminescence viability of purified stage V gametocytes in 384-well plates, per cent inhibition versus DMSO
Details: 48 h, 5 µM; inhibitor

Point of comparison: `COC(=O)c1cccc(CNCc2cccc(-c3ccc(-c4nc5ccccc5[nH]4)cc3)c2)c1.O=C(O)C(F)(F)F` [TCMDC-132959], “% Inhibition” value -6.074%. Against it:
- O=C(Nc1ccc(C(=O)N(Cc2ccc3c(c2)OCO3)C2CCCC2)cc1)c1cccs1 [TCMDC-125341] — higher, 18.48%
- O=C(Nc1cccc(C2=NCCCN2)c1)Nc1cccc(C2=NCCCN2)c1 [TCMDC-137203] — higher, -4.824%
- CNCC(C)(C)c1nc(-c2ccc(Cl)c(O)c2)c(-c2ccncc2)[nH]1 [TCMDC-140762] — lower, -81.65%
- CC1CCc2sc(-c3nnc(SC(C)C(=O)N4CCCC4)o3)cc2C1 (stereo not shown) [TCMDC-124867] — higher, 8.673%
- COc1ccc2nc(N=C3NC4(c5ccccc5)NC(=Nc5nc6ccc(OC)cc6[nH]5)NC4(c4ccccc4)N3)[nH]c2c1 (stereo not shown) [TCMDC-139632] — higher, -5.623%
- O=C(Nc1ccc(OC2CCN(Cc3ccsc3)C2)c(Cl)c1)c1cccs1 (stereo not shown) [TCMDC-133948] — higher, 17.98%
- CC(C)NCc1ccc(-c2ccc(CN3CCCC(c4ccccc4)C3)cc2)c(C(=O)NC2Cc3ccccc3C2)c1 (stereo not shown) [TCMDC-134700] — higher, 9.317%
- CCc1ccc(-c2cnc(N)c3cc(-c4ccnc(N)n4)ccc23)cc1 [TCMDC-134546] — higher, 12.63%
- Cc1cccc2[nH]c(-c3cccc(-c4cccc(NC(=O)Nc5ccsc5)c4)c3)nc12 [TCMDC-133213] — higher, -5.013%
- COc1ccc2c(ccc3c2ncc2c(=O)n(-c4ccccc4)[nH]c23)c1 [TCMDC-142015] — higher, 8.903%
- NC(=O)c1cccc(CNCc2ccc(-c3cccc(-c4nc5ccccc5[nH]4)c3)cc2)c1.O=C(O)C(F)(F)F [TCMDC-132570] — higher, 70.11%
- O=C(O)C(F)(F)F.c1cc(-c2ccc(CNCc3ccsc3)cc2)cc(-c2nc3ccccc3[nH]2)c1 [TCMDC-132563] — lower, -10.09%
- Nc1cccc(CNCc2ccc(-c3cccc(-c4nc5ccccc5[nH]4)c3)cc2)c1.O=C(O)C(F)(F)F [TCMDC-132924] — lower, -75.75%
- Cn1cccc1CCNCc1ccc(-c2cccc(-c3nc4ccccc4[nH]3)c2)cc1.O=C(O)C(F)(F)F [TCMDC-132543] — higher, 2.509%
- Cn1cncc1CNCc1ccc(-c2cccc(-c3nc4ccccc4[nH]3)c2)cc1.O=C(O)C(F)(F)F [TCMDC-132569] — higher, 52.47%
- O=C(O)C(F)(F)F.c1ccc(-n2ncc(CNCc3ccc(-c4cccc(-c5nc6ccccc6[nH]5)c4)cc3)n2)cc1 [TCMDC-132564] — lower, -40.42%
- COC(=O)c1cccc(CNCc2ccc(-c3cccc(-c4nc5cc(C(F)(F)F)ccc5[nH]4)c3)cc2)c1.O=C(O)C(F)(F)F [TCMDC-132947] — lower, -37.36%
- COC(=O)c1cccc(CNCc2ccc(-c3cccc(-c4nc5ccccc5[nH]4)c3)cc2)c1.O=C(O)C(F)(F)F [TCMDC-132555] — higher, 70.67%
- N#Cc1cccc(Nc2nccc(Nc3ccc(Oc4ccccc4)cc3)n2)c1 [TCMDC-138558] — lower, -36.77%
- CCCCCCc1cc(O)c2c3c(c(=O)oc2c1)CCN(C)C3 [TCMDC-124193] — higher, 9.848%
- CC(C)c1ccc(OCC(O)CN(C)C(C)C(O)c2ccccc2)c(Br)c1 (stereo not shown) [TCMDC-141995] — higher, 3.955%
- CC1(C)N=C(N)N=C(N)N1c1cccc(I)c1 [TCMDC-138037] — higher, -1.195%
- c1ccc(-c2cc(NCc3cccc4ccccc34)c3[nH]ncc3n2)cc1 [TCMDC-139455] — higher, 76.18%
- c1ccc(-c2cc(NCCNc3cc(-c4ccccc4)nc4ccccc34)c3ccccc3n2)cc1 [TCMDC-137986] — higher, 24.95%
- COc1ccc2nc(-c3ccccc3)cc(NCCCNc3cc(-c4ccccc4)nc4ccc(OC)cc34)c2c1.Cl [TCMDC-137734] — higher, 124.9%
- c1ccc(-c2cc(NCCCCNc3cc(-c4ccccc4)nc4ccccc34)c3ccccc3n2)cc1 [TCMDC-137738] — higher, 98.03%
- COc1ccc2nc(C)cc(NCc3cccc4ccccc34)c2c1.Cl [TCMDC-138974] — lower, -17.8%
- c1ccc(-c2cc(NCCCCCCCCNc3cc(-c4ccccc4)nc4ccccc34)c3ccccc3n2)cc1 [TCMDC-137983] — higher, 96.95%
- CN(C)CCNc1cc(-c2ccc3ccccc3c2)nc2ccccc12 [TCMDC-124260] — higher, 3.28%
- O=[N+]([O-])c1ccc(/C=N/Nc2cc(-c3ccccc3)nc3ccccc23)o1 [TCMDC-142051] — higher, 34.86%
- COc1ccc2nc(-c3ccccc3)cc(NCCN(C)C)c2c1 [TCMDC-123487] — lower, -6.807%
- C(=NNc1cc(-c2ccccc2)nc2ccccc12)c1cccnc1 [TCMDC-142052] — lower, -23.81%
- COc1ccc2c(NCCc3ccccc3)cc(-c3ccccc3)nc2c1 [TCMDC-138992] — higher, 28.49%
- CS(=O)(=O)NCCCNCc1ccc(-c2ccc(-c3nc4cc(C(F)(F)F)ccc4[nH]3)s2)cc1.O=C(O)C(F)(F)F [TCMDC-133076] — lower, -24.74%
- COc1ccc2cc(C(C)NC3CCN(c4cccc(NC(=O)c5ccncc5)c4)CC3)ccc2c1 (stereo not shown) [TCMDC-124668] — lower, -18.92%
- COc1ccc(CNC2CCN(C)CC2)cc1-c1ccc(OC)c(S(=O)(=O)NCc2ccccc2)c1 [TCMDC-132249] — higher, 105.1%
- COc1ccc(CNC2CCN(C)CC2)cc1-c1ccc(S(=O)(=O)NCc2ccccc2)c(C)c1 [TCMDC-132480] — higher, 85.24%
- COc1ccc(CNC2CCN(C)CC2)cc1-c1ccc(S(=O)(=O)NCc2ccccc2)c(F)c1 [TCMDC-132262] — higher, 59.53%
- COc1ccc(-c2cccc(CNC3CCN(C)CC3)c2)cc1S(=O)(=O)NCc1ccccc1 [TCMDC-132375] — higher, 75.59%
- NC1=NC(Cc2ccccc2)N(c2ccc(Cl)cc2)C(N)=N1 (stereo not shown) [TCMDC-131291] — higher, 0.2754%
- CC(C)(C)C(C)(C)Cc1ccc(O)c(CN2CCN(c3ccccc3)CC2)c1 [TCMDC-125678] — lower, -31.97%
- CC(C)[C@H](NC(=O)c1ccc(O)c(-c2cccc(C(F)(F)F)c2)c1)C(=O)NCCN1CCCCC1 [TCMDC-140815] — higher, 44.47%
- O=C(Nc1ccc(-c2ccc(-c3nc4ccccc4[nH]3)s2)cc1)Nc1ccc(Cl)c(Cl)c1 [TCMDC-133283] — higher, 1.039%
- CC[C@H](NC(=O)c1c(CC2CCN(CC(C)=O)CC2)c(-c2ccccc2)nc2ccccc12)c1ccccc1 [TCMDC-141946] — higher, 44.22%
- CC(C)(C)c1ccc(NC(=O)c2ccc(CN3CCCN(CC4CCCCC4)CC3)cc2)cc1 [TCMDC-136428] — lower, -70.52%
- N#Cc1cccc(NC(=O)Nc2ccc(-c3cccc(-c4nc5ccc(F)cc5[nH]4)c3)cc2)c1 [TCMDC-133199] — higher, 24.35%
- CN(C(=O)c1snnc1-c1ccccc1)C1CCN(CCCCCNC(=O)/C=C/c2ccc(Cl)c(Cl)c2)CC1 [TCMDC-139993] — lower, -14.58%
- Oc1ccc2[nH]c(-c3ccc(F)cc3F)nc2c1CN1CCC(O)(c2ccccc2)CC1 [TCMDC-136532] — lower, -67.95%
- COc1ccc2nccc([C@@H](O)CN3CCC(NCc4nc5c([N+](=O)[O-])cccc5[nH]4)CC3)c2c1 [TCMDC-140982] — higher, -2.529%
- CC1CN(Cc2cccc(-c3ccc(-c4nc5cc(F)ccc5[nH]4)cc3)c2)CC(C)O1.O=C(O)C(F)(F)F (stereo not shown) [TCMDC-133818] — higher, 13.23%
- CC(CN1CCN(CC(c2ccc(F)cc2)N2CCN(C)CC2)CC1)C(=O)c1ccc(O)cc1 (stereo not shown) [TCMDC-125496] — higher, 29.96%
- Cc1ccc(C2(C)CN(CCCOc3cccc(-c4ccc(C(=O)NC(C)C)cc4)c3)CCO2)cc1 (stereo not shown) [TCMDC-134386] — higher, 27.16%
- CC(C)N1CCN(C(CN2CCN(CCCOc3ccc(-c4ccccc4)cc3)CC2)c2ccc(F)cc2)CC1 (stereo not shown) [TCMDC-135497] — higher, 69.79%
- CC(C)N1CCN(C(CN2CCN(CCCOc3cccc(F)c3)CC2)c2ccc(F)cc2)CC1 (stereo not shown) [TCMDC-135493] — higher, 99.24%
- CC(C)N1CCN(C(CN2CCN(CCCOc3cccc(-c4ccccc4)c3)CC2)c2ccc(F)cc2)CC1 (stereo not shown) [TCMDC-135498] — higher, 62.15%
- COc1ccc(C(C(=O)NC2CCN(C[C@H](O)c3ccnc4ccc(OC)cc34)CC2)N2CCN(c3ccc(F)cc3)CC2)cc1 (stereo partly shown) [TCMDC-140993] — lower, -29%
- CC(C)N1CCN(C(CN2CCN(CCCOc3ccccc3-c3ccccc3)CC2)c2ccc(F)cc2)CC1 (stereo not shown) [TCMDC-135499] — higher, 44.69%
- CC(C)N1CCN(C(CN2CCN(CCCOc3ccc4nonc4c3)CC2)c2ccc(F)cc2)CC1 (stereo not shown) [TCMDC-135500] — higher, 92.96%
- O=C(CCN1C(=O)c2ccccc2C1=O)N1CCN(CC=Cc2ccccc2)CC1 [TCMDC-125744] — higher, 5.299%
- CCCN(c1ccc(C(F)(F)F)cc1[N+](=O)[O-])S(=O)(=O)C(c1ccccc1)c1ccc(C(F)(F)F)cc1[N+](=O)[O-] (stereo not shown) [TCMDC-132114] — higher, 11.09%
- COc1ccc(C)c(Nc2ccnc(Nc3ccc(-c4cnc[nH]4)cc3)n2)c1 [TCMDC-138695] — lower, -34.59%
- CC(C)(C)NC(=O)COC(=O)c1c2c(nc3ccccc13)C(=Cc1ccc3c(c1)OCO3)CCC2 [TCMDC-125143] — higher, 31.31%
- CC(C)CCN(Cc1cncn1Cc1cccc(Cl)c1)C(=O)c1cncc(-c2ccccc2)c1 [TCMDC-132465] — higher, 21.61%
